± gives the standard deviation of the averaged measurements.
tested on: TDF; experiment: cell number relative to DMSO (% of DMSO); higher = more cells (less growth inhibition / toxicity); settings: concentration: 10 µM; 24 h
Method in brief: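 HCC1569 and TDF cells were seeded at 800 per well in 384-well plates in RPMI with 10% FBS and treated with compounds at 10 µM for 24 h at 37 °C, in triplicate. After fixation in 3.7% formaldehyde, cells were stained with a rabbit anti-H1.0 antibody, an AlexaFluor 647 secondary and DAPI, and six fields per well were imaged at ×10. H1.0 nuclear intensity or cell number is given as percent of the plate control, using the median of replicates, with HCC1569 values smoothed for positional effects.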
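Also: TDF denotes transformed human dermal fibroblasts of mesenchymal origin.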

First: CCCCCCCCCCCCCCCC(=O)NC(COP(=O)(O)O)C(=O)O (centres undefined)
Second: CCCCCCCCCCCCCCCC(=O)NCCO [Palmitoylethanolamide]
The cell number of the first is higher: 109 for the first, 101 for the second.

Compared with `COc1c2occc2cc2ccc(=O)oc12` [Xanthotoxin], `CCOC(=O)c1csc(Nc2ccc(Cl)cc2)n1` [ethyl 2-(4-chloroanilino)-1,3-thiazole-4-carboxylate] is lower in cell number: 104 for the first, 99.4 for the second.

Compared with `Brc1c(Br)c(Br)c2n[nH]nc2c1Br` [TBB - 4,5,6,7-Tetrabromobenzotriazole], `O=C(O)Cc1nn(Cc2nc3cc(C(F)(F)F)ccc3s2)c(=O)c2ccccc12` is lower in cell number: 96.4 for the first, 90.1 for the second.

Compared with `Br.Br.NC(N)=NCCSSCCN=C(N)N` [Guanidinoethyl disulfide dihydrobromide], `Br.Br.N=C(N)SCCc1cccc(CCSC(=N)N)c1` [1,3-PBIT dihydrobromide] is higher in cell number: 108 for the first, 113 for the second.

Compared with `NC(Cc1cccc(-c2ccccc2CP(=O)(O)O)c1)C(=O)O` (stereo not drawn) [Phenylbenzene-omega-phosphono-alpha-amino acid], `Cc1ccc(C(=O)c2ccc(CC(=O)O)n2C)cc1` [Tolmetin] is lower in cell number: 104 for the first, 99 for the second.

Going from `Oc1ccc(C=Cc2cc(O)cc(O)c2)cc1` [Resveratrol] to `CCCCCCCCCCCCCC(=O)NC(C)C(O)c1ccccc1` [D-erythro MAPP], the cell number rises from 79.5 ± 4 to 99.8.

Going from `CC=CCC=CCCC(=O)C1OC1C(N)=O` (centres undefined) [Cerulenin] to `CCCN1CCCC[C@H]1C(=O)Nc1c(C)cccc1C.Cl.O`, the cell number rises from 91.5 to 103.
